Results reported in PubChem BioAssay (NCI).
Several values for one entry are separate records, joined by “and”; a condition that tells them apart may be missing. Equal values may be shown once. The panel holds about 83,000 compounds, 20% with a hit somewhere; the sample as a whole holds those more often.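 Single-dose data. Exposure time 48 hours. Values below 10 considered active.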 Activity calls are given as the source filed them.

The compounds below were run on HT29 colon (assay: NCI-60 one-dose screen, 48 h (100 = growth as untreated, 0 = no growth, -100 = all killed)). Details: 0.005 µM.
Protocol: Growth inhibition of the HT29 human tumor cell line is measured as a screen for anti-cancer activity. Cells are grown in 96 well plates and exposed to the test compound for 48 hours. Compounds are tested at a single concentration, which is 10^-5 M for most compounds. The reported endpoint is percent growth (GI% or GIPRCNT), where numbers from 0 - 100% represent growth inhibition, and numbers from -100% - 0 represent cell death. For example, a value of 40 represents 60% growth inhibition. A value of 0 means no net growth occurred over the course of the experiment. A value of -40 indicates 40% of cells at the beginning of the experiment died by the end of the experiment. A value of -100 means all cells are dead at the end of the experiment.
NCI-60 Human Tumor Cell Lines Screen was performed using the standard one-dose NCI protocol, which is described in more detail at https://dtp.cancer.gov/discovery_development/nci-60/default.htm.
Compounds with GIPRCNT values below 10 were considered active. Activity score was based on GIPRCNT using the following formula: […]
Score is 0 for GIPRCNT values of 100 or above, 50 for GIPRCNT values of 0, and 100 for GIPRCNT values of -100.
`CN(C)CCNc1ncc(F)c(-c2cnc3cc(-c4cnn(C)c4)ccn23)n1` was tested, and the growth was 99.7% (inactive).

Same assay, conditions: 10 µM unless noted
For `CCOC(=O)C1=C(C)N=C2SC=C(c3ccc(F)cc3)N2[C@H]1c1cn(-c2ccccc2)nc1-c1ccc(Cl)cc1`, the growth was 101% (inactive). For `C=C1CC[C@@H]2[C@](C)(COC(C)=O)[C@H](OC(C)=O)CC[C@@]2(C)[C@@H]1CC(Nc1ccc(S(=O)(=O)Nc2nccs2)cc1)C1=CCOC1=O` (stereo not given in full), the growth was -42.7% (active). In the case of `O=C1C=CC(=O)N1c1ccc2ccccc2c1`, the growth is reported as -42.9% (active) and 32.6% (inactive). For `COc1ccc(C/C(C)=C(/c2ccc(OCCN3CCCC3)cc2)c2ccc(OC(=O)NCc3ccccc3)cc2)cc1`, the growth was 18.6% (inactive). With `COC1=CC(c2ccc[nH]2)=N/C1=C\c1[nH]c(C)c(C(=O)Oc2ccccc2)c1C` the growth was -15.7% (active). For `CCOC(=O)c1cnn(-c2ccc(S(N)(=O)=O)cc2)c1N`, the growth was 102% (inactive). `Cc1ccccc1SSc1ccccc1C` was tested, and the growth was 23.6% (inactive). `C#CCOCC1CN(C)C(=O)O1` (stereo not given) was tested, and the growth was 99.5% (inactive). With `COCCn1cc(-c2csc(-c3cn(C)c4ccc(F)cc34)n2)c2cccnc21` the growth was 35.5% (inactive). `COc1cc(CNC(=O)CCCC/C=C/C(C)C)ccc1OCc1cn(-c2ccc([N+](=O)[O-])cc2)nn1` was tested, and the growth was 98.1% (inactive). For `O=C1C(c2c[nH]c3ccccc23)=C(c2coc3cc(Br)ccc23)C(=O)N1O`, the growth was 103% (inactive). `CCNC(=O)Oc1ccc(/C(=C(/C)Cc2ccc(OC)cc2)c2ccc(OCCN(CC)CC)cc2)cc1` was tested, and the growth was -42.2% (active). `CCN1C(=S)N(CC)C2C1NC(=S)N2/N=C/C=C/c1ccccc1` (stereo not given) was tested, and the growth was 5.26% (active). For `Cc1ccc(NC(=O)c2ccc(CN3CCN(C)CC3)cc2)cc1Nc1nccc(-c2cccnc2)n1`, the growth was 52.9% (inactive) and 24.1% (inactive). In the case of `Cc1ccc2nc3ccccc3c(NCc3ccc(Cl)cc3)c2c1`, the growth is reported as 5.35% (active). With `COc1ccc2c(c1)CC[C@@H]1[C@@H]2CC[C@]2(C)C3C(=CCC4C(=O)N(c5ccccc5)C(=O)C43)C[C@@H]12` (stereo not given in full) the growth was 71.3% (inactive). `COc1cc(/C=C2\CCC/C(=C\c3cc(CN4CCCC4)c(O)c(OC)c3)C2=O)cc(CN2CCCC2)c1O` was tested, and the growth was -46.2% (active). For `Clc1ccc(CNc2ccc3nc(CCC4CCCCC4)[nH]c3c2)cc1`, the growth was 4.9% (active). For `O=C(CCCOc1ccc(Br)cc1)Nc1ncc(Cc2ccc(F)cc2)s1`, the growth was 49.1% (inactive). For `O=C([C@H]1C[C@H]1c1ccc(S(F)(F)(F)(F)F)cc1)N1CCN(c2cc(Cl)ccc2C(F)(F)F)CC1`, the growth was 67.5% (inactive). With `CCOC(=O)n1cc(-c2nonc2-c2cn(C)c3ccc(OC)cc23)c2cc(F)ccc21` the growth was 71.1% (inactive). `COc1ccc(-c2c[nH]c(C(=O)O)c2-c2cc(OC)c(OC)c(OC)c2)cc1` was tested, and the growth was 14.7% (inactive). In the case of `O=C1CCc2c(sc3[nH]c(=S)n(Cc4ccc(Cl)cc4)c(=O)c23)C1`, the growth is reported as 14.5% (inactive). `Cc1ccc(-c2nc(C#N)c(S(=O)(=O)N(C)C)o2)cc1` was tested, and the growth was 97.7% (inactive). In the case of `COc1ccc(C2Nc3nc(SC)nc(N)c3N=C3c4ccccc4CCC32)cc1` (stereo not given), the growth is reported as 69.9% (inactive). In the case of `O=c1c(/C=C/c2ccco2)nnc2sc(Nc3ccc(Cl)cc3)nn12`, the growth is reported as 93.5% (inactive). With `O=c1oc2c(Br)cc(Br)cc2cc1-c1cc(-c2ccc(-c3cc(-c4cc5cc(Br)cc(Br)c5oc4=O)nc(-c4cc5cc(Br)cc(Br)c5oc4=O)c3)cc2)cc(-c2cc3cc(Br)cc(Br)c3oc2=O)n1` the growth was 90.8% (inactive). In the case of `CC(=O)c1c(C)nc(SCC(=O)Nc2ccc(Cl)cc2)n1-c1ccc(Cl)cc1`, the growth is reported as 83% (inactive). With `COc1ccc(CCNC(=O)COc2cc3c(Nc4ccc(F)c(Cl)c4)ncnc3cc2OC)cc1OC` the growth was 95.5% (inactive). In the case of `Cc1c(CC(=O)OCCO)cc(-c2ccc(Cl)cc2)n1-c1ccccc1`, the growth is reported as 101% (inactive). With `C=C[C@]1(C)C=C2CC[C@@H]3C(C)(C)C(=O)CC[C@@]3(C)[C@@H]2CC1` the growth was 102% (inactive). In the case of `CCOc1nc(-c2ccccc2)cc2c(O)c(C(=O)N/N=C/c3ccc(N(C)C)cc3)[nH]c(=O)c12`, the growth is reported as 145% (inactive). In the case of `COc1ccc(-c2cc(-c3cccnc3)nc3sc4c(Cl)nnnc4c23)cc1OC`, the growth is reported as 87.9% (inactive). In the case of `COC(=O)/C=C1/SC(=Nc2ccc([N+](=O)[O-])cc2)N(CCc2c[nH]c3ccccc23)C1=O`, the growth is reported as 51.8% (inactive). `COc1cc(/C=C2/C=C(c3ccc(C(C)(C)C)cc3)N(CCc3ccc(S(N)(=O)=O)cc3)C2=O)cc(OC)c1OC` was tested, and the growth was 8.93% (active). For `O=C1c2cc3c(cc2-c2c1c1ccc(Cl)cc1c(=O)n2CCCn1ccnc1)OCO3`, the growth was -62.9% (active). For `Nc1nc2ccccc2c2c(=O)c3ccc(Cl)cc3sc12`, the growth was 98% (inactive). In the case of `O=C(NNC(=S)Nc1ccccc1)c1ccncc1`, the growth is reported as 99.6% (inactive).

Same assay, conditions: 30 µM
For `CN(C)CCNc1ncc(F)c(-c2cnc3cc(-c4cnn(C)c4)ccn23)n1`, the growth was 42.8% (inactive).
